BJeLR viability – kills HRASV12-expressing BJeLR cells; BJeLR (HRASV12) viability, CellTiter-Glo ATP luminescence, 48 h; inhibition, % (concentration not given with the values); hit rate 0.17% among 300,000; in the data active = inhibition above about 50%; inconclusive = no clear call, values can overlap the other calls
BoNT-A LC inh2 – inhibitors of Botulinum neurotoxin A light chain protease | multiplex microsphere protease substrate cleavage, flow cytometry | inhibition, % at 10 µM | hit rate 0.17% among 360,000 | AID 588499; note: plate controls were buffer without enzyme for full effect and enzyme alone for no effect
Anthrax LF inh2 – blocks Bacillus anthracis lethal factor protease; AID 588501; inhibition, % at 10 µM; hit rate 0.12% among 360,000; multiplex microsphere protease cleavage assay, LF; P15917; note: plate controls were buffer without enzyme for full effect and enzyme alone for no effect
Target sequence (P15917 whole entry, looked up): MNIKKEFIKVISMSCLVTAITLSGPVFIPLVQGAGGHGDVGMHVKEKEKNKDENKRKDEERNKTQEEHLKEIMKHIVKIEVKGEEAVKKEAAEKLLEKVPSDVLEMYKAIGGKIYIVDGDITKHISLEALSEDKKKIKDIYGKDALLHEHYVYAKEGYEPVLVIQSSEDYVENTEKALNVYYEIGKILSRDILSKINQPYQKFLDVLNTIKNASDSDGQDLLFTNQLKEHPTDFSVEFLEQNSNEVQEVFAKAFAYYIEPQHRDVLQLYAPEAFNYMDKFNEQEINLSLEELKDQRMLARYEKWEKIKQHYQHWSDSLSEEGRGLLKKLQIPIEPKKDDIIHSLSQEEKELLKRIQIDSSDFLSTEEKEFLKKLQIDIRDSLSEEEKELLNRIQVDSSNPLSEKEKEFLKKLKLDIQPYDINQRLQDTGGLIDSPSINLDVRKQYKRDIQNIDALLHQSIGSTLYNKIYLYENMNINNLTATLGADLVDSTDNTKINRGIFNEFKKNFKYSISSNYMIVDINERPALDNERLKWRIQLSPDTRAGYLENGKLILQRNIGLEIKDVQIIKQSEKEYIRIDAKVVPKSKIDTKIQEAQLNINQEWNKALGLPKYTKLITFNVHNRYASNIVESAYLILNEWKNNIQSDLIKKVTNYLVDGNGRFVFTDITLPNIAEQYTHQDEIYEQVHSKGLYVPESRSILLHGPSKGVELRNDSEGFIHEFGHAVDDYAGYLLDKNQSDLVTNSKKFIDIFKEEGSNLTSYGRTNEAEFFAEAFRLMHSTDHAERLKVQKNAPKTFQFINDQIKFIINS
BoNT F protease – BoNT F light chain protease inhibition | Multiplex microsphere protease cleavage assay, flow cytometry | inhibition, % at 10 µM | hit rate 0.22% among 360,000 | AID 588497; in the data active = inhibition above about 35%, passing the limit was not always enough; inconclusive = no clear call, values can overlap the other calls; note: plate controls were buffer without enzyme for full effect and enzyme alone for no effect
Bead autofluor – flagged as autofluorescent in microsphere protease counterscreen. compound autofluorescence counterscreen, microsphere flow cytometry; stronger effect = higher value. fluorescence intensity (test concentration not listed). hit rate 3.1% among 360,000; in the data active = fluorescence intensity above about 16000; inconclusive = no clear call, values can overlap the other calls
The depositor's hits bear a star; ? = inconclusive; nt = not tested or not shown. Hits are enriched below; roughly 3.5% of the tested compounds scored in any of these assays. Cut-off read from the data, not from the text of the source, unless noted: active = inhibition above about 30%; inconclusive = no clear call, values can overlap the other calls; inactive = below that.

SMILES	BJeLR viability	BoNT-A LC inh2	Anthrax LF inh2	BoNT F protease	Bead autofluor
CC1CN=C(NS(=O)(=O)c2ccccc2)N1 (stereo not drawn)	nt	0	11	-8	2935
CC(c1ccccc1)C1C(C#N)=C(N)OC2=C1C(=O)CC(C)(C)C2 (stereo not drawn)	24	-2	-1	0	23366*
NC(=O)CCCc1nc(-c2ccccc2Cl)no1	-1	0	-2	2	11046
COc1ccc(C(=O)NCc2c(C)oc(C)c2C(=O)O)cc1	-6	1	-4	36*	3063
C=CCN(c1ccccc1)S(=O)(=O)c1cccc(C(=O)NCC(c2ccc(OC)cc2)N2CCCCC2)c1 (stereo not drawn)	nt	?	-8	3	6047
COC(=O)c1[nH]c2cccc(OC)c2c1NC(=O)CN1CCOCC1	-2	-1	2	-4	2909
COc1ccc(NC(=O)c2cc(C3CCCCN3S(C)(=O)=O)on2)c(C)c1 (stereo not drawn)	nt	0	1	-2	2910
CC12CCC=CC1=C(C=O)C1C2CCC2(C)C(O)CCC12 (stereo not drawn)	nt	0	-5	5	3019
CC1CCN(S(=O)(=O)c2ccc(NC(=O)CCN3C(=O)c4ccccc4C3=O)cc2)CC1	0	2	-5	0	19423*
O=C(NCC1CCCO1)C(c1ccc(F)cc1)N(C(=O)Cn1nnc(-c2ccc(F)cc2)n1)c1cccc(O)c1 (stereo not drawn)	3	0	-1	0	3388
CCn1c(SCC(=O)N2CCCc3ccccc32)nnc1-c1cccs1	0	-2	-2	-5	16895*
CN1CCC(OC(=O)c2cccc(Br)c2)CC1	-3	3	0	3	21018*
COc1cccc(-n2nnc3c(=O)n(Cc4ccc(Br)cc4)cnc32)c1	-2	-5	-4	-6	21527*
Cc1cccc(OCc2nnc(SCC(=O)N3CCCC3)n2C)c1	-4	0	0	4	16407*
CNC(=O)c1cc2cc(OC)ccc2oc1=O	1	4	0	6	21752*
Cc1cc(N2CCC(C(=O)N3CCN(c4cccc(C)c4C)CC3)CC2)n2ncnc2n1	3	-5	-6	-6	17532*
Cc1ccc(S(=O)(=O)Cn2cnnn2)cc1	-1	-3	0	-2	24828*
COc1ccc(N2CCN(C(c3cccs3)C(C)NS(=O)(=O)c3ccccc3)CC2)cc1 (stereo not drawn)	6	-2	-11	-7	16688*
Oc1ccccc1C1N=C(c2ccccc2)NC(c2ccccc2)=N1	2	1	0	0	22671*
CCN(CC)c1ccc(C=Nc2cc(C)ccc2C)c(O)c1	0	72*	28	20	2815
CC12CC3(C)CC(C)(C1)CC(C(=O)Nc1nn[nH]n1)(C2)C3	-11	0	0	1	8014
CS(=O)(=O)c1cccc(C(=O)N(CCc2ccccc2)Cc2cccs2)c1	-1	0	-2	9	4098
CCOC(=O)[C@]12CCCC=C1N(Cc1ccc(Cl)cc1Cl)C(=O)[C@H](CC(=O)NCc1cccc3ccccc13)C2	nt	1	-3	-6	6389
Cc1ccc(-n2c(C)nnc2SCC(=O)N(C)C2CCS(=O)(=O)C2)cc1 (stereo not drawn)	nt	0	2	-4	3778
NC(=O)c1c(NC(=O)COC(=O)c2ccc(S(=O)(=O)Nc3ccccc3)cc2)sc2c1CCCC2	1	-1	-4	-7	3749
SMILES	BJeLR viability	BoNT-A LC inh2	Anthrax LF inh2	BoNT F protease	Bead autofluor
COc1ccccc1/C=C/C(=O)OC(C)CN1CCOCC1 (stereo not drawn)	-2	-3	-3	-4	21922*
CCCN(CCC)S(=O)(=O)c1ccc(NC(=O)Cc2cccs2)cc1	7	?	0	-5	25405*
CCCCC[C@H]1CCCCC[C@H](O)C[C@@H](O)[C@H](O)/C=C/C(=O)O1	nt	0	-8	4	6196
COc1cccc(CN2CCC2(C)C(=O)Nc2cccc(Oc3ccccc3)c2)c1F (stereo not drawn)	nt	0	-1	0	2858
CN(C)S(=O)(=O)c1ccc(Cl)c(NC(=O)COC(=O)c2ccc3c(c2)NC(=O)CS3)c1	-6	1	-1	-10	5424
CCOC(=O)C(NC(=O)CC)(N1CCc2ccccc2C1)C(F)(F)F (stereo not drawn)	14	1	-1	-22	3961
C1=C(CCNCc2ccccc2)CCCC1	0	?	-2	-5	23029*
CC(C)c1ccc(NC(=O)c2cccnc2)cc1	-4	0	1	-1	9193
COc1ccccc1NC(=O)CSc1nnc(-c2ccccn2)n1Cc1ccco1	-7	0	-5	-2	5786
COC(=O)[C@]12CCCCC=C1N(CCC1=CCCCC1)C(=O)[C@H](CC(=O)NCc1cccc3ccccc13)C2	nt	0	-7	6	5545
O=C(Nc1ccccc1)c1cc(C2COCCN2C(=O)C2CC2)on1 (stereo not drawn)	nt	0	3	-2	3970
COc1ccc(-c2nnn(CC(=O)N(CC(=O)NC3CCCC3)Cc3cccs3)n2)cc1OC	-1	-2	-2	-5	24334*
CCCNC(=O)c1c(N)n(Cc2ccc3c(c2)OCO3)c2nc3ccccc3nc12	nt	4	-2	4	23041*
CC1(C(=O)NS(=O)(=O)C2CC2)CCCN(C(=O)c2ccco2)C1 (stereo not drawn)	nt	-1	-7	-2	3051
O=C(Cn1ncc2c3ccccc3n(Cc3ccccc3)c2c1=O)NCCCN1CCCC1=O	4	-1	-3	-4	4361
CC(=O)Oc1ccccc1Cn1c(C)c(C(=O)N(C)Cc2ccc(F)cc2)sc1=O	nt	-1	-12	-12	5526
COc1ccc(C(OC(=O)c2c(C)noc2C)C(=O)NC2CCCC2)cc1 (stereo not drawn)	6	0	0	-1	19678*
CCCCn1nnnc1C(c1ccccc1OC(F)(F)F)N1CCN(C/C=C/c2ccccc2)CC1 (stereo not drawn)	nt	0	-7	-4	5978
CCn1nnnc1NCc1ccc(N2CCCC2)cc1	-1	3	-14	-79	2096
O=[N+]([O-])c1c(NCCO)cc(N2CCCCCC2)c2nonc12	2	-4	100*	?	3454
COc1ccc2c(=O)c3c(=O)n(Cc4ccco4)c(-c4ccco4)nc3oc2c1	-5	0	-4	-2	8037
CCN(CC(=O)Nc1c(F)cccc1F)C(=O)C1Cc2ccccc2CN1S(=O)(=O)CC (stereo not drawn)	7	-49	-11	-71	16229*
CCOC(=O)Cn1nc(C)n(-c2ccc(C)cc2)c1=O	-14	2	-1	4	22478*
COc1ccc(CCNC(=O)c2ccc(CS(=O)(=O)c3ccc(Cl)cc3)o2)cc1OC	-15	5	1	2	17952*
O=C(Nc1cccc2cccnc12)c1ccc2c(c1)OCCO2	3	?	-8	-4	23021*
O=C(NC1CCCCC1)c1cccc2c(-c3ccc(F)c(F)c3)coc12	nt	0	-1	-1	3771
O=C(Nc1ccc2oc(-c3ccccc3)nc2c1)c1ccc2c(c1)OCCO2	9	0	-1	2	22968*
Cc1cccc(OCc2nnc(SCC(=O)N(C(C)C)C(C)C)n2Cc2ccco2)c1C	-4	0	0	3	16236*

High-throughput results (PubChem BioAssay)
